From PubChem BioAssay
MARV entry inh – Marburg virus entry inhibition | Marburg virus pseudotyped entry inhibition, cell reporter | Potency, µM (top dose mostly 37.8 µM), without a hit: at the top dose activity change, negative = inhibition, actives largely listed as inhibitors | hit rate 1.8% among 300,000; calls by dose curve; tested in HEK293 cells; note: potency is the fitted concentration of half-maximal effect; % is set by controls: 0 for no effect and ±100 for the full control effect
Shiga toxin inh – Shiga toxin inhibition. Vero cells, Shiga toxin protein synthesis inhibition reporter. inhibition, % at 38.7 µM. hit rate 9.2% among 290,000; in the data active = inhibition mostly above about 28%, no sharp cut-off; inactive = mostly below about 43%; note: 0% is about no effect
LASV entry inh – inhibitors of Lassa virus binding or cell entry. Lassa virus pseudotype entry inhibition, cell reporter. Potency, µM (series often up to 37.9 µM), for inactives: at the top dose activity change, negative = inhibition, hits mostly inhibitors. hit rate 1.2% among 300,000; calls by dose curve; tested in HEK293 cells; note: potency is the fitted concentration of half-maximal effect; % is set by controls: 0 for no effect and ±100 for the full control effect; nearly all actives have a fitted effect of over 50% in size
Pf growth 96h – inhibits malaria parasite growth, 96 h | AID 504834 | Potency, µM (top dose mostly 28.7 µM), inactives show at the top dose activity change, negative = inhibition, actives largely listed as inhibitors | P. falciparum luciferase reporter growth, 96 h | hit rate 6.9% among 320,000; note: potency is the fitted concentration of half-maximal effect; % is set by controls: 0 for no effect and ±100 for the full control effect
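Luminescence readout: decreased luciferase signal marks inhibited growth of reporter-expressing P. falciparum in infected red cells (2% hematocrit, 0.05% parasitemia final), exposed to compound two generations (96 h, 37 C, 5% CO2).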
Pf growth 48h – P. falciparum growth inhibition at 48 hours (one generation); P. falciparum luciferase growth in erythrocytes, 48 h; Potency, µM (top dose mostly 28.7 µM), inactives show at the top dose activity change, negative = inhibition, actives largely listed as inhibitors; hit rate 5.9% among 310,000; AID 504832; note: potency is the fitted concentration of half-maximal effect; % is set by controls: 0 for no effect and ±100 for the full control effect
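First compound was added to culture medium, then infected red cells at 0.1% parasitemia and 2% hematocrit (final). After incubation at 37 C under 5% CO2, luciferase detection reagent was dispensed and light output recorded.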
Cycloheximide cs – counter-screen for Shiga toxin inhibitors: cycloheximide protein synthesis inhibition; hit rate 12% among 300,000; max response, %; cell reporter, cycloheximide protein synthesis inhibition counterscreen; in the data active = max response mostly above about 13%, no sharp cut-off; inactive = mostly below about 14%; note: read at 38.3 µM for the half of the compounds with a filed dose; 0% is about no effect
Active calls of the source: *; i = inactive; ? = inconclusive; / = no result given; [ ] = another dose, or the depositor's remark. An excerpt weighted towards active compounds, which were near 19% of everything screened. Unless noted, calls come from the whole dose curve; as a rule, active = well fitted inhibition curve with a large enough effect; inconclusive = small, poorly fitted or top-dose-only effect, or another doubt; inactive = no such curve, though single readings can be large or run the other way.

SMILES | MARV entry inh | Shiga toxin inh | LASV entry inh | Pf growth 96h | Pf growth 48h | Cycloheximide cs
COc1cccc(NC(=O)CN(C)CC(=O)NCc2ccc3c(c2)OCO3)c1 | / | / | / | 55% | 41% | /
Cc1cccc(C)c1OCc1cc(C(=O)NC2CCC(O)CC2)no1 (configuration not stated) | / | 46 | / | ? | -9% | 12
C=CCNC(=S)N/N=C/c1ccc(-c2ccc(Br)cc2)o1 | ? | -8 | -24% | 58% | ? | 14
C[C@H]1[C@H](C)CC[C@]2(C)CC[C@]3(C)C(=CC[C@@H]4[C@@]5(C)CC[C@@H](O)[C@](C)(C(=O)O)[C@@H]5CC[C@]43C)[C@H]12 | / | -3 | / | 13µM* | ? | -2
Cc1cc(C)nc(NC(=NCCc2c[nH]c3ccccc23)NC(=O)Nc2ccc(Cl)c(Cl)c2)n1 | ? | 17 | -22% | 2.1µM* | ? | -4
NNC(=O)CP(=O)(c1ccccc1)c1ccccc1 | / | / | / | 15% | -23% | /
Cn1cc(Cl)c(C(=O)N/N=C/c2ccc3c4c(cccc24)CC3)n1 | / | 61* | / | 80% | 107% | 29*
Cc1c(NC(=O)C(C)C)cccc1-c1nc2ncccc2o1 | / | 25 | / | 9.3µM* | 5% | 9
O=C(Cn1cc([N+](=O)[O-])cn1)NCCc1c[nH]c2ccccc12 | 14%[46.1 µM] | -4 | -10% | ? | 15% | -2
CCCCC(=O)Nc1cccc(-c2nc3ncccc3o2)c1C | -1% | 43 | -1% | -17% | 21% | 15*
CC1CCN(C(=O)c2cc3ccccc3c(=O)o2)CC1 | ? | 44* | 0% | 71% | 21% | 16
CC1=Nc2cc(C(=O)NCCCOC(C)C)ccc2Sc2ccccc21 | ? | 15 | ? | ? | ? | 14
CS(=O)(=O)N1CCC(Oc2ccccc2C(=O)NC(C2CC2)C2CC2)CC1 | 17%[46.1 µM] | 45* | 9% | 26% | -5% | 16
COc1cccc([C@@H]2CC=C(C(=O)O)[C@H](c3ccccc3F)N2S(=O)(=O)c2ccc(C)cc2)c1 | / | / | / | -18% | ? | /
COc1ccc(C)cc1S(=O)(=O)N1CCN(C(=O)c2ncoc2-c2cccc(C)c2)CC1 | -4%[46.1 µM] | 5 | / | 0.93µM* | 1% | -6
O=C(N/N=C/c1ccc(O)cc1)Nc1cccc2nsnc12 | ? | 94* | ? | 49% | 4% | 40*
CC(=O)NC12CC3CC(C1)CC(C(=O)Nc1nccs1)(C3)C2 | 27% | -4 | -3% | 6.6µM* | ? | -1
COCC(C)NC(=O)c1cc(-c2ccccc2OC)on1 (configuration not stated) | -22% | 39* | ? | -5% | 80% | 41*
COc1ccc(Cc2nc(-c3ccc(NC(=O)c4cccnc4)cc3)no2)cc1 | 15%[46.1 µM] | -13 | -1% | 44% | 5.2µM* | 0
C/C(N)=C(/C#N)C(=O)COC(=O)c1ccncc1 | 2% | -25 | 2% | / | 4% | -2
CCOn1c(=O)c(-c2ccc(Br)cc2)[n+]([O-])c2ccccc21 | / | 22 | / | 30% | 22% | 9
CCn1c2c(c3cc(Br)ccc31)CCC/C2=N\O | -8% | -9 | -10% | / | ? | -3
COc1cc(OC)cc(-c2c(-c3cccs3)c3cc(-c4ccn[nH]4)ccc3n2C)c1 | / | / | / | ? | 4.7µM* | /
CCOc1ccc(C(=O)Nc2ccc3nc(N4CCN(CC)CC4)cc(C)c3c2)cc1 | ? | -17 | 28%[46.1 µM] | 18% | 2.3µM* | -8
O=C(NCCc1ccc(Cl)cc1)c1ccc(Br)s1 | / | 55* | / | ? | 40% | 45*
SMILES | MARV entry inh | Shiga toxin inh | LASV entry inh | Pf growth 96h | Pf growth 48h | Cycloheximide cs
O=C(O)CSc1nnc(-c2cccc(S(=O)(=O)N3CCCCC3)c2)o1 | 18%[46.1 µM] | -3 | 5% | -17% | -4% | -3
CCc1nnc(NC(=O)C2CCCN(c3nc(C)cc(C)n3)C2)s1 (configuration not stated) | 2% | -23 | 4% | 4.7µM* | 20% | -5
COc1ccc(C(=O)C2CCN(C(=O)c3ccc(C)cc3)CC2)cc1 | ? | -18 | ? | ? | 0% | -1
Cc1cc(C)cc(-n2c(C)c3c(C)nnc(C)c3c2C)c1 | ? | -13 | ? | ? | ? | -5
CCn1cc(C(=O)NCc2ccccc2OC)c(=O)c2cc(S(=O)(=O)N(C)C)ccc21 | / | -7 | / | 10µM* | ? | 3
Cc1cc(Cl)ccc1Oc1cccc(C(=O)/C(C#N)=C/N(C)C)c1 | -17% | -11 | 10% | -13% | / | -1
Fc1ccccc1Cc1noc(CN2CCC(OCc3cccnc3)CC2)n1 | 0%[46.1 µM] | 59* | ? | 43% | 47% | 22*
COc1ccc(-c2cc(C(=O)Nc3ccc(C)c(C)c3)no2)cc1 | / | 0 | / | ? | 15% | -6
COc1ccc(S(=O)(=O)N2CCC(O)(c3ccc(Cl)cc3)CC2)cc1OC | ? | -8 | ? | -10% | 1% | 8
Cc1cc2[nH]c(=O)c(=O)[nH]c2cc1S(=O)(=O)Nc1ccc(OC(F)(F)F)cc1 | / | / | -3%[46.1 µM] | / | / | /
CNC(=S)Nc1cc(Cl)ccc1Oc1ccccc1 | -16% | -11 | -5% | 18% | 0% | -6
COc1ccc(S(=O)(=O)/N=C2\C=C(Nc3ccc(O)cc3)C(=O)c3ccccc32)cc1 | ? | 13 | ? | 18% | 0.93µM* | 10
CN(C)S(=O)(=O)c1cc(NC(=O)C2=COCCO2)ccc1Cl | / | / | / | 12µM* | -16% | /
c1ccc(Cc2nnc3sc(-c4ccc5c(c4)OCCO5)nn23)cc1 | -10% | 56 | / | 1% | / | 36*
O=C(Nc1ccc2c(c1)OCO2)NC1CCN(Cc2ccccc2)CC1 | -4% | 41* | 15% | / | ? | 36*
COc1ccc(N2CCN(C(=O)CN(c3ccccc3)S(=O)(=O)c3ccc(OC)cc3)CC2)cc1 | -2% | -22 | -14% | / | -29% | -3
CC(NC(=O)c1ccccc1)C(=O)OCC(=O)N1c2ccccc2Sc2ccccc21 (configuration not stated) | 19% | -4 | -3% | 24% | 14% | -5
Cc1ccc(S(=O)(=O)Nc2ccc3c4c(cccc24)CC3)c(C)c1 | ? | / | -22% | / | / | /
CCOC(=O)c1noc2nc(C)n(Cc3cccc([N+](=O)[O-])c3)c(=O)c12 | / | / | 6%[46.1 µM] | / | / | /
Cc1ccc(OCC(O)CNC(=O)c2ccccc2C(=O)O)cc1 (configuration not stated) | 1%[46.1 µM] | 33 | 25% | 45% | 38% | 18*
COc1ccc(CCC(=O)OC(C)C(=O)c2ccc(C)cc2)cc1 (configuration not stated) | ? | -10 | 6% | -1% | -3% | -4
CC(=O)Nc1nc(-c2ccccc2)c(-c2ccccc2)o1 | 9%[46.1 µM] | 11 | -11% | 43% | 18% | -2
COc1ccc(S(=O)(=O)N2Cc3ccccc3CC2C(=O)Nc2nccs2)cc1 (configuration not stated) | ? | 75* | ? | 188% | 168% | 29*
O=C(O)c1ccc(N2C(=O)CC(N3CCN(c4cccc(Cl)c4)CC3)C2=O)cc1 (configuration not stated) | / | / | / | ? | -13% | 9.7*
O=C(O)CSCC(=O)N1CCCCC1 | -9%[46.1 µM] | 12 | / | ? | 2% | 1
